This is an account of results in PubChem BioAssay (NCI).

Holding throughout (assay): NCI-60 one-dose screen, 48 h (100 = growth as untreated, 0 = no growth, -100 = all killed)
What all share (conditions): 10 µM

The test system of experiment [1] is DU-145 prostate.
Experiment [2] has as its system K-562 leukemia.
The test system of experiment [3] is MALME-3M melanoma.
Experiment [4] has as its system MDA-MB-231 breast.
Experiment [5] has as its system RXF 393 renal.
Experiment [6] relates to SF-268 CNS.
Experiment [7] deals with SF-295 CNS.
Experiment [8] relates to SF-539 CNS.
The subject of experiment [9] is UACC-257 melanoma.
The test system of experiment [10] is M14 melanoma.

The structures appear in SMILES notation. The panel holds about 83,000 compounds, 20% with a hit somewhere; the sample as a whole holds those more often.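 A percent growth of 40 corresponds to 60% growth inhibition; 0 means no net growth; -100 means all cells died. Active threshold: below 10.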 Unmarked numbers belong to inactive results. The source made the active and inactive calls.

Turning to `C[C@]12CC[C@@H]3c4ccc(O)cc4CC[C@H]3[C@@H]1CC[C@@H]2NS(=O)(=O)c1ccc(C(F)(F)F)cc1`, the growth was 69.8% in experiment [1]; 22.5% in [2]; 9.1% (active) in experiment [3]; 67.2% in experiment [4]; 22.9% in experiment [5]; 57% in [6]. The growth was 30.9% in experiment [7], 78.1% in [8], 73.6% in experiment [9] and 36.6% in experiment [10].

`CN(C)CCCOc1ccc(NC2=C(Cl)C(=O)C(Nc3ccc(OCCCN(C)C)cc3)=C(Cl)C2=O)cc1`: the growth is -95.8% (active) in experiment [1]; -11.7% (active) in [2]; -71.7% (active) in experiment [3]; -80.2% (active) in experiment [4]; -97.9% (active) in [5]; -51.2% (active) in [6]. For the same molecule, the growth in experiment [7] was -22.8% (active); in experiment [8], -87.9% (active); in experiment [9] it was -88.2% (active); in [10], -71.8% (active).

As to `Cc1ccc(NCCN(C)CC(C)O)c2c(=O)c3ccccc3sc12` (stereo not given), the growth in experiment [1] was 47.4%; in [2], 0.188% (active); in [3], 34.6%; in experiment [4] it was 36.9%; in experiment [5] it was 24.8%; in experiment [6], 56.6%. The growth is 53.3% in experiment [7], 53.2% in [8], 45.9% in experiment [9] and -49% (active) in experiment [10].

Take `COC(=O)c1c[nH]c2cc(OC(C)C)c(OC(C)C)cc2c1=O`: the growth is 110% in experiment [1]; 98.9% in [2]; 125% in experiment [3]; 109% in experiment [4]; 94.7% in [5]; 104% in [6]. For the same molecule, the growth in experiment [7] was 105%; in experiment [8] it was 91%; in experiment [9] it was 87.6%; in [10], 108%.

`NC(=O)c1cccc(-n2ccc3cc(NC(=O)Nc4ccc(Cl)c(C(F)(F)F)c4)ccc32)n1`: the growth was 95% in [1]; 59.3% in [2]; 87.8% in [3]; 75.8% in experiment [4]; 2.44% (active) in [5]; 76.6% in experiment [6]. Besides, the growth is 58.2% in experiment [7], 44.2% in experiment [8], 93.3% in experiment [9] and 78.8% in experiment [10].

For `OCC1OC(n2ccc3c(NO)ncnc32)C(O)C1O` (stereo not given), the growth was -16.6% (active) in [1]; -11.4% (active) in experiment [2]; -69.2% (active) in experiment [3]; -20% (active) in [4]; -32.7% (active) in experiment [5]; -14.3% (active) in [6]. The growth was -15.4% (active) in experiment [7], -44% (active) in [8], -57.3% (active) in experiment [9] and -89.7% (active) in experiment [10].

Consider `O=C(Nc1cccc2c1CCCC2)c1cc2ccccc2cc1O`, for which the growth in experiment [1] was 51.2%; in experiment [2], 16.9%; in experiment [3] it was 26.8%; in experiment [4], 34.8%; in [5] it was 39.5%; in experiment [6], 38.2%. For the same molecule, the growth in experiment [7] is 79.9%; in experiment [8], 34.2%; in experiment [9], 22.3%; in [10], 21.5%.

`O=C1/C=C/[C@@H](O)[C@@H]2C[C@@H](O)C[C@H]2/C=C/CCC[C@@H](C(F)(F)F)O1`: the growth in [1] is 119%; in experiment [2] it was 92%; in experiment [3], 65%; in [4], 96.7%; in experiment [5], 42.7%; in experiment [6] it was 93.9%. Further, the growth in experiment [7] was 97.2%; in [8], 105%; in [9] it was 51.8%; in experiment [10], 112%.

With `CC(=O)OC/C=C(/C)C[P+](c1ccccc1)(c1ccccc1)c1ccccc1`, the growth is 58.3% in experiment [1]; 28.4% in experiment [2]; 61.7% in experiment [3]; 75.2% in [4]; 98% in [5]; 76.7% in experiment [6]. In addition, the growth is 41.6% in [7], 64.2% in experiment [8], 69.7% in experiment [9] and 46.6% in [10].

As for `O=C(O)c1cn(C2CC2)c2cc(N3CCN(C(=O)c4cc(-c5ccc(Cl)cc5)nc5ccccc45)CC3)c(F)cc2c1=O`, the growth in experiment [1] is 105%; in experiment [2], 83.7%; in [3] it was 107%; in experiment [4], 76.3%; in experiment [5] it was 73.6%; in experiment [6], 89%. The growth in experiment [7] is 91.3%; in experiment [8], 93.8%; in [9] it was 107%; in [10] it was 84.4%.

As for `O=c1cn[nH]c2ccc(Br)cc12`, the growth was 105% in experiment [1]; 95.7% in experiment [2]; 114% in experiment [3]; 116% in [4]; 95.3% in [5]; 99.9% in [6]. Also, the growth in experiment [7] was 107%; in [8], 95.6%; in [9] it was 104%; in experiment [10] it was 101%.

Turning to `Oc1cccc(-c2nc3sccn3c2-c2ccncn2)c1`, the growth in [1] was 106%; in [2] it was 90%; in experiment [3], -8.47% (active); in [4] it was 81.4%; in [5] it was 67.3%; in experiment [6] it was 106%. For the same molecule, the growth in [7] is 101%; in experiment [8], 98.8%; in [9], 31%; in [10], 19.4%.

In the case of `O=S(=O)(Oc1ccc(-c2ccc3sccc3c2)cc1)c1ccccc1`, the growth in experiment [1] is 107%; in experiment [2], 89.6%; in experiment [3], 105%; in experiment [4], 97.3%; in experiment [5], 97.1%; in experiment [6], 105%. For the same molecule, the growth in experiment [7] is 93.9%; in experiment [8], 108%; in [9], 104%; in experiment [10], 114%.

On to `O=C(CN(C1CCCCC1)C1CCCCC1)Nc1ccc(S(=O)(=O)c2ccc(NC(=O)CN(C3CCCCC3)C3CCCCC3)cc2)cc1`, for which the growth is -47.9% (active) in experiment [1]; -29.8% (active) in experiment [2]; -67.4% (active) in [3]; -49.4% (active) in experiment [4]; -61.4% (active) in experiment [5]; -7.58% (active) in experiment [6]. For the same molecule, the growth is 14.4% in experiment [7], -89.9% (active) in experiment [8], -17.9% (active) in experiment [9] and -59.4% (active) in experiment [10].
